For part of these data: Measured potencies and affinities stand elsewhere.
Assays:
[1] = target: T1, Methionyl-tRNA synthetase, putative (Leishmania donovani (strain BPK282A1)) (UniProt E9BF75); assay: Leishmania donovani Methionine tRNA synthetase (LdMetRS):v7. Dose response assay; type: functional; set-up: conc 80 nM, time 150 minutes
T1 sequence (whole entry): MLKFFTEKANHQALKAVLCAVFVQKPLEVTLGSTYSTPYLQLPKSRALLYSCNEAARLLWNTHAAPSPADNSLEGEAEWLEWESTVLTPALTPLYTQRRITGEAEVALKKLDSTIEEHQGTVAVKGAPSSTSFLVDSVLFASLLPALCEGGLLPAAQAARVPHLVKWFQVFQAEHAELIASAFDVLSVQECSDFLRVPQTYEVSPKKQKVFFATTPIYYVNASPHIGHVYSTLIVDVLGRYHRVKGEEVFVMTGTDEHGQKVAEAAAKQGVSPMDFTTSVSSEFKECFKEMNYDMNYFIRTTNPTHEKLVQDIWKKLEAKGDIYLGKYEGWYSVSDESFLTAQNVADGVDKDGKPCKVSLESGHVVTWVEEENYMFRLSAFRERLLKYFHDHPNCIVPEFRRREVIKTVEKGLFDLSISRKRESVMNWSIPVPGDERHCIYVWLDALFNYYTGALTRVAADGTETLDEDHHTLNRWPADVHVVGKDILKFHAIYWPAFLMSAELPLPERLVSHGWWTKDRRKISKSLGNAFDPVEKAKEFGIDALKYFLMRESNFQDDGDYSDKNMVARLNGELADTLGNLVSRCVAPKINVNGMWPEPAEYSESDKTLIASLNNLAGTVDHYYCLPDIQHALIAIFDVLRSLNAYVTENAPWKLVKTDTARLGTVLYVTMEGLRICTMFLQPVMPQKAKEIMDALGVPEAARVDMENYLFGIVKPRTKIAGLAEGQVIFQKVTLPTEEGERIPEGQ

[2] = target: Protein translocase subunit SecA (Escherichia coli (strain K12)) (UniProt P10408); assay: Assay to Identify E. coli SecA ATPase Inhibitors; type: functional; set-up: scale not given: direction of the effect not stated beside the values; settings: 30 µM
[3] = target: T2, Ubiquitin-activating enzyme e1, putative (Leishmania donovani (strain BPK282A1)) (UniProt E9BSI1); assay: Leishmania donovani Ubiquitin Activating Enzyme (LdE1); type: functional; set-up: scale not given: direction of the effect not stated beside the values; settings: 30 µM
T2 sequence (whole entry): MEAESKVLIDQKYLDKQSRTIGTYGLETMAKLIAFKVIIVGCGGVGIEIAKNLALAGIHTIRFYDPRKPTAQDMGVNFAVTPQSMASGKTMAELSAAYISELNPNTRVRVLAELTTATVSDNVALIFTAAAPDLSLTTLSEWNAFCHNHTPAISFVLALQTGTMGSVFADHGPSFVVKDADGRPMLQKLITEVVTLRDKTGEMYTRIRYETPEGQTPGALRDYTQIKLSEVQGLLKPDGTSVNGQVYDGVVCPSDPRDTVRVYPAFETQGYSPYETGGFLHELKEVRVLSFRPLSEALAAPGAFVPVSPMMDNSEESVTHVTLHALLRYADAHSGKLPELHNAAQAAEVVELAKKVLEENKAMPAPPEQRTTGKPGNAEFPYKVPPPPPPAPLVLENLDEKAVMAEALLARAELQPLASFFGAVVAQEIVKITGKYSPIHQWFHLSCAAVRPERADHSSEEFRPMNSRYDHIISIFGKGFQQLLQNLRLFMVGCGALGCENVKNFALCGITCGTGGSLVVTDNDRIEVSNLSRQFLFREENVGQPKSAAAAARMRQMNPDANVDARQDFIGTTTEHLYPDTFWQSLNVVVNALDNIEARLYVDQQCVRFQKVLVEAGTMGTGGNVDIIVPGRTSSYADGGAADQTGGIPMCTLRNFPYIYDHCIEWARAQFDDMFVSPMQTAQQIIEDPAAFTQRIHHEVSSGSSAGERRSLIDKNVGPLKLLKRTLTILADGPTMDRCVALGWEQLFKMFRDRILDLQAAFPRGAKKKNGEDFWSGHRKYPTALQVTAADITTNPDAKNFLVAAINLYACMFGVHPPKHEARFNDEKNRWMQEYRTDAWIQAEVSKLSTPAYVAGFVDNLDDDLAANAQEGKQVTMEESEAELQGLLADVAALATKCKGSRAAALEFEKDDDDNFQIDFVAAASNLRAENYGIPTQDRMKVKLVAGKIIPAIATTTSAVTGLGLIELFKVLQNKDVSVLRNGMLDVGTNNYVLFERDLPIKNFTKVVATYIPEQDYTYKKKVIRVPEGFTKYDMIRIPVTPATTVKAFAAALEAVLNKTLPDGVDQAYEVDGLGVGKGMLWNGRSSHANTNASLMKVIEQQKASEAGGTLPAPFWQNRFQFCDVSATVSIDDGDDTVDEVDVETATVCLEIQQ

[4] = target: AMP-activated protein kinase, AMPK (Homo sapiens) (UniProt P54646+O43741+P54619+Q9UGJ0+Q9Y478+Q13131+Q9UGI9); assay: AMP-dependent Kinase enzyme assay. An in vitro enzyme assay that detects ADP turnover that is directly proportional to AMPK activity. This uses naive AMPK that is activated during the assay with MK-8722; type: functional; set-up: scale not given: direction of the effect not stated beside the values; settings: 30 µM
[5] = target: Sialic acid-binding Ig-like lectin 9 (Homo sapiens) (UniProt Q9Y336); assay: Hs-Siglec9 ALPHAscreen SOP 20170721; set-up: scale not given: direction of the effect not stated beside the values; settings: 10 µM
Trypanosoma cruzi = assay: Trypanosoma cruzi phosphomannomutase and mannose-1-phosphate guanylyltransferase assay; type: functional; set-up: scale not given: direction of the effect not stated beside the values; settings: 10 µM
[6] = target: T3, Arginase-2, mitochondrial (Homo sapiens) (UniProt P78540); assay: in vitro enzyme assay to detect the production of urea directly proportional to the activity of Arginase II; type: functional; set-up: scale not given: in the data most compounds retested in dose-response had high values
T3 sequence (whole entry): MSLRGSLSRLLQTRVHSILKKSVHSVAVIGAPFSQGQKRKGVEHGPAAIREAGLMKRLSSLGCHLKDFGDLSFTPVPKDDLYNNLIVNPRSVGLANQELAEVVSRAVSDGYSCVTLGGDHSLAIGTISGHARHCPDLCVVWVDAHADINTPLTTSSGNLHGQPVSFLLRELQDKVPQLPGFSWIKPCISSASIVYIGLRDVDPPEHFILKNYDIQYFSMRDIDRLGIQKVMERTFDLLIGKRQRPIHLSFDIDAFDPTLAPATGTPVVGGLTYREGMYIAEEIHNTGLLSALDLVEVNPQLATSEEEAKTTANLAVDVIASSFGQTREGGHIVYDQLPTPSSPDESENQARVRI

[7] = target: T4, Proteasome subunit beta (Trypanosoma cruzi) (UniProt O96673); assay: Trypanosoma cruzi proteasome chymotrypsin-like activity (TcProtChymo) assay.; type: functional; set-up: scale not given: in the data most compounds retested in dose-response had high values; settings: 9.37 µM
T4 sequence (whole entry): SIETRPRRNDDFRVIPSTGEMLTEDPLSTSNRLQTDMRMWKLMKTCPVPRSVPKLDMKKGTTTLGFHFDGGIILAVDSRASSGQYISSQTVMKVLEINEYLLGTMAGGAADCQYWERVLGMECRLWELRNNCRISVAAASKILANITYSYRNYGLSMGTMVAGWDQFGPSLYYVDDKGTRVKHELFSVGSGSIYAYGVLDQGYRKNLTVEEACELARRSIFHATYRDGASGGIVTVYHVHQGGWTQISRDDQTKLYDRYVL

Homo sapiens = species: Homo sapiens; assay: To identify inhibition of the IFN signalling (Jak-Stat) pathway via expression of an eGFP reporter gene under the control of an IFN-stimulated response element (ISRE) containing MxA promoter.; type: functional; set-up: scale not given: direction of the effect not stated beside the values; settings: 30 µM
[8] = target: T5, Tyrosyl-tRNA synthetase, putative (Trypanosoma cruzi (strain CL Brener)) (UniProt Q4DSP6); assay: Trypanosoma cruzi tyrosyl tRNA synthetase (TcYRS) _High Tyrosine SOP; type: functional; set-up: scale not given: in the data most compounds retested in dose-response had high values; settings: 30 µM
T5 sequence (whole entry): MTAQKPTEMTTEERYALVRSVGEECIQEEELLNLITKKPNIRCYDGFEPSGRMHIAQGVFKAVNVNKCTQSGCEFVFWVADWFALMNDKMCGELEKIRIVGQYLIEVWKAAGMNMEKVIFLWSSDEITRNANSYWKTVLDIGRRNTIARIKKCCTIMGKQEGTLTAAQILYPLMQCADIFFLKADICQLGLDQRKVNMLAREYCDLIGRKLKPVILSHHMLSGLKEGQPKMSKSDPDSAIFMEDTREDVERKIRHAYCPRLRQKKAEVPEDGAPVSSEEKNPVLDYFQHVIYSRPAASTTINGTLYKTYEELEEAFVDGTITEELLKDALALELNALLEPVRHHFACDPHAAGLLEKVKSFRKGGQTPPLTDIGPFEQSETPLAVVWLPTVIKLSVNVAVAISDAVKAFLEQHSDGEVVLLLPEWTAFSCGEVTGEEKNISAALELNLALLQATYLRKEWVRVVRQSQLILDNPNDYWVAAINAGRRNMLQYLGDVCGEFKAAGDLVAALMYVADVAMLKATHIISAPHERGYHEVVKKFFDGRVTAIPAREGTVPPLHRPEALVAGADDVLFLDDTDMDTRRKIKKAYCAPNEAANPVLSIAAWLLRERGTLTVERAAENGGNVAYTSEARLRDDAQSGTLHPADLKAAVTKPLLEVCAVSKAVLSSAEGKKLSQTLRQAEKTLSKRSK

[9] = target: T5, Tyrosyl-tRNA synthetase, putative (Trypanosoma cruzi (strain CL Brener)); assay: Trypanosoma cruzi tyrosyl tRNA synthetase (TcYRS) SOP; type: functional; set-up: scale not given: direction of the effect not stated beside the values; settings: 30 µM
[10] = target: Chromo domain-containing protein 1 (Saccharomyces cerevisiae (strain ATCC 204508 / S288c) (Baker's yeast)) (UniProt P32657); assay: ScCHD-1 Enzyme Inhibition Assay; type: functional; set-up: scale not given: in the data most compounds retested in dose-response had high values; settings: 30 µM
Sequence of Chromo domain-containing protein 1 (Saccharomyces cerevisiae (strain ATCC 204508 / S288c) (Baker's yeast)) (P32657 whole entry, the tested form may be a part): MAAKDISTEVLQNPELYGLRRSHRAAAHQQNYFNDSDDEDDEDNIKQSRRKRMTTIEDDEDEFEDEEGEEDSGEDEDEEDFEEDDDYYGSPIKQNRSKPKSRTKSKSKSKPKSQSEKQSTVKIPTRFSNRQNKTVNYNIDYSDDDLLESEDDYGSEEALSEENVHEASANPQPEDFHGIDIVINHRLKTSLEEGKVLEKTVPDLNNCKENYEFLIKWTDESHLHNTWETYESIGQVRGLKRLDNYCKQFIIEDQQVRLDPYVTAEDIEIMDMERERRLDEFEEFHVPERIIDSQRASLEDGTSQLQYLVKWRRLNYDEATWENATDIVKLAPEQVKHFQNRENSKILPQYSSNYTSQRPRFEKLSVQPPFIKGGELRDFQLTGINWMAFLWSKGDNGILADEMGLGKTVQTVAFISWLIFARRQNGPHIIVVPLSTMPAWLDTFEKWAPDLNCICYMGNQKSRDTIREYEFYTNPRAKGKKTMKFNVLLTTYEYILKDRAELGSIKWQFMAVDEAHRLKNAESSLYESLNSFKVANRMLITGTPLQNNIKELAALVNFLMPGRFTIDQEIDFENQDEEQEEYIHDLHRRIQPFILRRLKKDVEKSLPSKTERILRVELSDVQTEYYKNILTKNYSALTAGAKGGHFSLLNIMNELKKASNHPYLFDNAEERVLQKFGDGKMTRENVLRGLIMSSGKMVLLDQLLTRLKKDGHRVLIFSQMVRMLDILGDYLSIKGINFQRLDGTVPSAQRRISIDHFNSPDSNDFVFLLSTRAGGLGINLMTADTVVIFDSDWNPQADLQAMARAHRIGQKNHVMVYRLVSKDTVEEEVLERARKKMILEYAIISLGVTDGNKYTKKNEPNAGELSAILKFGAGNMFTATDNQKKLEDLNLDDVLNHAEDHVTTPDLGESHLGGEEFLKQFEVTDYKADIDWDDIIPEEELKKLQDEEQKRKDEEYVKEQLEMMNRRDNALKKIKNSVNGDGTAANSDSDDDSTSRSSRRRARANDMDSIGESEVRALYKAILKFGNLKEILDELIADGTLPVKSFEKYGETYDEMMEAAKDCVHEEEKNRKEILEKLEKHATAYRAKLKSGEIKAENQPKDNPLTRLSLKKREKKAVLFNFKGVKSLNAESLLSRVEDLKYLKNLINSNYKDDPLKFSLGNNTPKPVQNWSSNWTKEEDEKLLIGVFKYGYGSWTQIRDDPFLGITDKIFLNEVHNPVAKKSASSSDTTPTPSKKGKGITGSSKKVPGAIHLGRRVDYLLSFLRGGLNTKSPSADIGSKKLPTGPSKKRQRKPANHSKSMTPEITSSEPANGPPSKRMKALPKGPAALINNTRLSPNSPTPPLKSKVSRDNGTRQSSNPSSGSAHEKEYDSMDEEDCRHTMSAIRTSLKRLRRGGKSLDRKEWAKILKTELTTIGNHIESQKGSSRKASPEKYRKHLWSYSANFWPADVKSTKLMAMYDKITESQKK

Sequence of Sialic acid-binding Ig-like lectin 9 (Homo sapiens) (Q9Y336 whole entry): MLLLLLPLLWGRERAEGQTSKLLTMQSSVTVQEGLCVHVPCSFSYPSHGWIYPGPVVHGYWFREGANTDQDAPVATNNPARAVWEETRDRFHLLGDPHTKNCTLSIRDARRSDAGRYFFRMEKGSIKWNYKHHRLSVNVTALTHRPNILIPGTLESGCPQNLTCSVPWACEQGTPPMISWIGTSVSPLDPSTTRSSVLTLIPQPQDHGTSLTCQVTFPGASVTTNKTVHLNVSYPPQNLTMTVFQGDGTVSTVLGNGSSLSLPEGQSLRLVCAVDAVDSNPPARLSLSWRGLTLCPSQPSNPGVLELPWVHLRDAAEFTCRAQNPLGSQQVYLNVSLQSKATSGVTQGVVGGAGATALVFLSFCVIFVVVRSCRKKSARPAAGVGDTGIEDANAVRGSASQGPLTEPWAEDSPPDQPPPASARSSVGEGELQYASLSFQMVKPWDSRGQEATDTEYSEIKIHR
Sequence of Protein translocase subunit SecA (Escherichia coli (strain K12)) (P10408 whole entry): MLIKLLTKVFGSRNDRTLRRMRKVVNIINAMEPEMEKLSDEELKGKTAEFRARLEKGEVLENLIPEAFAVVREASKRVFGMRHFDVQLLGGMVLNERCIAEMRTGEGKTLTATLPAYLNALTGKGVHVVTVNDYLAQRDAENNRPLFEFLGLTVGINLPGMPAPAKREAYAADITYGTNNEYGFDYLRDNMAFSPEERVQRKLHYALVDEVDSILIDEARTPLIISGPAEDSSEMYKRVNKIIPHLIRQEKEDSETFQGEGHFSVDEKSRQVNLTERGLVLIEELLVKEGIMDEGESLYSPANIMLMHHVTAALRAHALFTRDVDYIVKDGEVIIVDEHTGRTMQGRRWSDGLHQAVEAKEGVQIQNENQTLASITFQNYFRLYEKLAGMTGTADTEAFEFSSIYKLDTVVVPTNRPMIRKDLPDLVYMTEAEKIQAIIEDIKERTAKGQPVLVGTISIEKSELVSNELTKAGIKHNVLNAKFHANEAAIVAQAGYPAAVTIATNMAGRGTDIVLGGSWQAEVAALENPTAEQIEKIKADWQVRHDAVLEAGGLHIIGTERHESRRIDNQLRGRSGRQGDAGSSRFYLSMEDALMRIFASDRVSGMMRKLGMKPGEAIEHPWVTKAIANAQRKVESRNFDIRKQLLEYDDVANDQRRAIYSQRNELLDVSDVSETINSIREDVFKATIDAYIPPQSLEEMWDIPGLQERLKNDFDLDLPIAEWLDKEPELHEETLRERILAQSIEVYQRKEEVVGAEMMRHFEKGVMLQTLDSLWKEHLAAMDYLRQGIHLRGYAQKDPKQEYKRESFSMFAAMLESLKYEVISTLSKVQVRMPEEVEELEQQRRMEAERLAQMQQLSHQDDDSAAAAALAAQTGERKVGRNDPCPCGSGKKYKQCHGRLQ

Structure (SMILES): O=C(CCC1CCCC1)N1CCC(c2ncc3c(n2)CCNC3)CC1
- PXC50 ([1]; MAX_EFFECT 18.13380282): < 4
- PXC50 ([1]; MAX_EFFECT 20.42755344): < 4
- Percent Effect [2]: -7.04%
- Percent Effect [3]: 14.9%
- Percent Effect [4]: 0.0771%
- Percent Effect [5]: 5.51%
- Percent Effect (Trypanosoma cruzi): 2.57%
- Percent Effect ([6]; 33.3 µM): -6.26%
- Percent Effect [7]: 8.42%
- Percent Effect (Homo sapiens): 31.7%
- Percent Effect [8]: 10.8%
- Percent Effect [9]: 19.5%
- Percent Effect [10]: -23.3%

Structure (SMILES): Cc1nnc(NCC2(c3ccc(Cl)cc3Cl)CCOCC2)c(C#N)c1C
- PXC50 ([1]; MAX_EFFECT 33.25415677): < 4
- PXC50 ([1]; MAX_EFFECT 41.72535211): < 4
- Percent Effect [2]: -4%
- Percent Effect [3]: 0%
- Percent Effect [4]: -11.6%
- Percent Effect [5]: 42.2%
- Percent Effect (Trypanosoma cruzi): 12.2%
- Percent Effect ([6]; 33.3 µM): 1.91%
- Percent Effect [7]: 8.97%
- Percent Effect (Homo sapiens): 10.4%
- Percent Effect [8]: 5.82%
- Percent Effect [9]: 2.44%
- Percent Effect [10]: -12.2%

Structure (SMILES): O=C1CC(c2ccsc2)c2c(n(C3CCOCC3)[nH]c2=O)N1 (stereo not drawn)
- Percent Effect [2]: -5.06%
- Percent Effect [3]: -30.7%
- Percent Effect [4]: -12.7%
- Percent Effect [5]: 0.762%
- Percent Effect (Trypanosoma cruzi): 2.36%
- Percent Effect ([6]; 30 µM): 2.7%
- Percent Effect ([6]; 33.3 µM): 2.64%
- Percent Effect [7]: 16.4%
- Percent Effect (Homo sapiens): 1.56%
- Percent Effect [8]: 6.35%
- Percent Effect [9]: 15.4%
- Percent Effect [10]: -7.86%

Structure (SMILES): FC1(F)CCN(Cc2ccncc2)CC12CCN(Cc1ccccn1)C2 (stereo not drawn)
- PXC50 ([1]; MAX_EFFECT 4.275534442): < 4
- PXC50 ([1]; MAX_EFFECT 11.44366197): < 4
- Percent Effect [2]: -7.03%
- Percent Effect [3]: 0%
- Percent Effect [4]: -0.894%
- Percent Effect [5]: 2.49%
- Percent Effect (Trypanosoma cruzi): -5.96%
- Percent Effect ([6]; 33.3 µM): 0.319%
- Percent Effect [7]: 5.35%
- Percent Effect (Homo sapiens): 17.3%
- Percent Effect [8]: -3.24%
- Percent Effect [9]: -5.13%
- Percent Effect [10]: -2.99%

Structure (SMILES): CC1CCN(S(=O)(=O)c2cccn(CC(=O)N3CCOCC3)c2=O)CC1
- Percent Effect [2]: -2.79%
- Percent Effect [3]: 9.33%
- Percent Effect [4]: 5.14%
- Percent Effect [5]: 0.129%
- Percent Effect (Trypanosoma cruzi): -4.91%
- Percent Effect ([6]; 30 µM): 3.78%
- Percent Effect ([6]; 33.3 µM): -3.7%
- Percent Effect [7]: 7.02%
- Percent Effect (Homo sapiens): 0.032%
- Percent Effect [8]: 1.06%
- Percent Effect [9]: 2.56%
- Percent Effect [10]: -7.85%

— ChEMBL document CHEMBL3988442, “University of Dundee, Small-Polar-MMV Screening Library” (2021)
